From PMC5540273 (PLoS ONE, 2017)

Tests used:
Settings in all cases: concentration: 1 μM, replicates: in singlicate; n = 1
MST1R = system: MST1R
MST1 = system: T1, MST1
T1 construct: gene STK4

MST2 = system: T2, MST2
T2 construct: gene STK3

MST3 = system: T3, MST3
T3 construct: gene STK24

MST4 = system: MST4
MTOR = system: MTOR
MUSK = system: MUSK
MYLK2 = system: MYLK2
MYLK4 = system: MYLK4
MYLK = system: MYLK
MYO3A = system: MYO3A
MYO3B = system: MYO3B
NDR1 = system: T4, NDR1
T4 construct: gene STK38

NDR2 = system: NDR2
NEK10 = system: NEK10
NEK11 = system: NEK11
NEK1 = system: NEK1
NEK2 = system: NEK2
NEK3 = system: NEK3
NEK4 = system: NEK4
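Note: KINOMEscan kinase panel screen.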

Row | SMILES | %Inh (MST1R) | %Inh (MST1) | %Inh (MST2) | %Inh (MST3) | %Inh (MST4) | %Inh (MTOR) | %Inh (MUSK) | %Inh (MYLK2) | %Inh (MYLK4) | %Inh (MYLK) | %Inh (MYO3A) | %Inh (MYO3B) | %Inh (NDR1) | %Inh (NDR2) | %Inh (NEK10) | %Inh (NEK11) | %Inh (NEK1) | %Inh (NEK2) | %Inh (NEK3) | %Inh (NEK4)
1 | CC(=O)c1c(C)c2cnc(Nc3ccn(C)n3)nc2n(C2CCCC2)c1=O | 4% | 2% | 0% | 10% | 0% | 14% | 0% | 0% | 0% | 0% | 0% | 0% | 0% | 4% | 15% | 0% | 0% | 0% | 22% | 0%
2 | CC(=O)c1cccc(NC(=O)NC2CCN(c3ccnc(Nc4ccc(F)cc4)n3)C2)c1 (stereo not drawn) [GSK1379710] | 31% | 0% | 22% | 3% | 0% | 21% | 8% | 0% | 21% | 11% | 43% | 0% | 12% | 38% | 0% | 6% | 3% | 8% | 8% | 0%
3 | O=c1cc(N2CCOCC2)nc2n(Cc3ccccc3F)ccn12 [GSK2297428] | 26% | 8% | 0% | 0% | 0% | 13% | 0% | 0% | 0% | 12% | 13% | 0% | 34% | 0% | 1% | 0% | 0% | 0% | 0% | 0%
4 | O=C1NC(=O)C(c2ccc(Cl)cc2)=C1Nc1ccc(O)cc1 [SB-340867] | 0% | 0% | 0% | 0% | 0% | 0% | 0% | 0% | 3% | 11% | 0% | 0% | 14% | 12% | 0% | 0% | 0% | 0% | 0% | 0%
5 | Cc1ccc(-c2nc(Nc3ccncc3)c3ccccc3n2)s1 [GSK189015] | 37% | 6% | 21% | 11% | 5% | 10% | 17% | 26% | 7% | 19% | 0% | 0% | 0% | 0% | 4% | 0% | 0% | 20% | 5% | 0%
6 | COc1cccc(C2=C(Nc3cc(Cl)c(O)c(Cl)c3)C(=O)NC2=O)c1 [SB-390767] | 13% | 100% | 29% | 0% | 0% | 44% | 5% | 10% | 9% | 0% | 0% | 0% | 0% | 0% | 30% | 1% | 0% | 100% | 13% | 28%
7 | COC(=O)c1cccc(NC(=O)NC2CCN(c3ccnc(Nc4ccc(F)cc4)n3)C2)c1 (stereo not drawn) [GSK1379725] | 39% | 0% | 0% | 0% | 0% | 7% | 0% | 0% | 0% | 0% | 0% | 0% | 0% | 0% | 16% | 0% | 0% | 0% | 1% | 19%
8 | COc1cc2ncnc(Nc3cccc(Br)c3)c2cc1OC.Cl [GI230329] | 30% | 0% | 0% | 1% | 0% | 0% | 0% | 7% | 5% | 0% | 20% | 0% | 26% | 12% | 21% | 41% | 0% | 0% | 6% | 0%
9 | COc1ccc(Nc2nccc(NCCNC(=O)Nc3cc(C)ccc3C)n2)cc1 [GSK1379899] | 15% | 8% | 0% | 0% | 0% | 0% | 0% | 14% | 0% | 0% | 0% | 0% | 0% | 0% | 2% | 11% | 0% | 0% | 0% | 4%
10 | Cc1ccc(NC(=O)Nc2ccc(Cl)c(C(F)(F)F)c2)cc1-c1ccc(C(=O)Nc2ccncc2)cc1 [GSK1398470] | 38% | 9% | 0% | 13% | 0% | 16% | 10% | 0% | 2% | 24% | 60% | 0% | 23% | 0% | 2% | 0% | 0% | 23% | 2% | 17%
11 | CCn1c(-c2c(N)noc2C)nc2cnccc21 [SB-737856] | 3% | 15% | 0% | 0% | 0% | 28% | 6% | 7% | 9% | 6% | 16% | 0% | 0% | 0% | 8% | 0% | 73% | 1% | 14% | 21%
12 | Fc1ccc(-c2nn3cccc(F)c3c2-c2ccncc2)cc1 [GW475620] | 18% | 30% | 0% | 0% | 0% | 20% | 11% | 0% | 0% | 14% | 0% | 7% | 0% | 0% | 1% | 0% | 0% | 0% | 0% | 0%
13 | O=c1cc(N2CCOCC2)nc2n(Cc3cccc(Cl)c3Cl)c3ccccc3n12 [GSK2299009] | 44% | 39% | 9% | 6% | 0% | 19% | 39% | 17% | 13% | 31% | 0% | 6% | 33% | 0% | 9% | 0% | 0% | 14% | 3% | 8%
14 | CNc1nc(-c2ccc3c(N)n[nH]c3c2)cc(N2C[C@@H](C(=O)Nc3ccccc3)CC[C@H]2C)n1 [GSK2298859] | 26% | 0% | 0% | 0% | 4% | 3% | 0% | 9% | 0% | 11% | 27% | 0% | 22% | 0% | 13% | 0% | 0% | 0% | 0% | 0%
15 | COc1ccc(Nc2nccc(N3CCC(NC(=O)c4cc5ccccc5s4)C3)n2)cc1 (stereo not drawn) [GSK1379738] | 27% | 0% | 0% | 0% | 0% | 15% | 0% | 0% | 3% | 11% | 11% | 0% | 0% | 0% | 16% | 0% | 2% | 1% | 15% | 0%
16 | CSc1ccc(-c2nc3n(c2-c2ccncc2)CCC3)cc1 [SKF-105561] | 0% | 0% | 9% | 0% | 20% | 0% | 0% | 3% | 0% | 0% | 1% | 8% | 21% | 4% | 0% | 36% | 0% | 3% | 23% | 6%
17 | COC(=O)c1cccc(NC(=O)NC2CCN(c3ccnc(Nc4ccc(OC)cc4)n3)C2)c1 (stereo not drawn) [GSK1379746] | 42% | 0% | 10% | 0% | 0% | 19% | 0% | 4% | 0% | 0% | 1% | 0% | 0% | 0% | 24% | 8% | 0% | 0% | 14% | 0%
18 | Fc1ccc(-c2nc[nH]c2-c2ccncc2)cc1 [SB-217360] | 0% | 13% | 0% | 0% | 0% | 4% | 0% | 0% | 0% | 3% | 0% | 6% | 30% | 9% | 24% | 0% | 0% | 0% | 11% | 0%
